High-throughput results (PubChem)
CCHFV vOTU inh: CCHFV vOTU protease inhibition; Pep-AMC fluorescence; inhibition, % at 11.5 µM; AID 651958; 370,000 compounds, 0.55% hits; further: 0% = vehicle wells with enzyme and 100% = no enzyme wells
RecA splice inh: blocks M. tuberculosis RecA intein splicing | cell-free RecA intein splicing, fluorescence | P9WHJ3 | inhibition, % (no concentration beside the values) | AID 2221 | 290,000 compounds, 0.75% hits; in the data active means inhibition above about 30%;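 further: 0% = vehicle wells and 100% = reference inhibitor control wells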
GDH-TPI inh: counter-screen for M. tuberculosis FBA inhibitors: GDH-TPI coupled enzymes; GDH-TPI coupled enzyme counterscreen, NADH absorbance; inhibition, % at 4.8 µM; 360,000 compounds, 1.2% hits;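 further: 0% = DMSO wells and 100% = wells lacking the enzyme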
DUSP3 inh: inhibitors of human VHR1 phosphatase (DUSP3); P51452; recombinant VHR phosphatase, pNPP absorbance; inhibition, % at 13.3 µM; 290,000 compounds, 0.52% hits; in the data active means inhibition above about 50%
Mtb FBA inh: Mtb fructose-bisphosphate aldolase inhibition; P9WQA3; purified M. tuberculosis FBA, fluorescence read-out; inhibition, % at 1 µM; 360,000 compounds, 2.3% hits; AID 588726; in the data active means inhibition above about 27%;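 further: 0% = vehicle and 100% = reference inhibitor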
Target sequence (P9WQA3 whole entry, looked up): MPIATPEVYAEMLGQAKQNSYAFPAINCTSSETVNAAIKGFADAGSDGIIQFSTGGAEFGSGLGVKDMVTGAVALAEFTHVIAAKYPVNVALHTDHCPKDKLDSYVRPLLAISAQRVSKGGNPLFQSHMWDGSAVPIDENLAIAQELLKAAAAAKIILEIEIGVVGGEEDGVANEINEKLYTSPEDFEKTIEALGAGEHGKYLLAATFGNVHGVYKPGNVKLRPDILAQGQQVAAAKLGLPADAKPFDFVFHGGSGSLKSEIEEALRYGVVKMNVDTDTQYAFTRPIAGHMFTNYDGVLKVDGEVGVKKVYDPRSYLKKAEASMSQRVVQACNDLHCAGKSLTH
3CLpro inhibitor: SARS-CoV 3CLpro protease inhibition. inhibition, % at 6 µM. 290,000 compounds, 0.14% hits. recombinant SARS-CoV 3CLpro, quenched FRET peptide cleavage. P0C6X7. AID 1706; in the data active means inhibition above about 12%
An asterisk follows results filed as active; nt = no result given; + = active, no number. Only some compounds are listed: those with a hit (about 4.7% of all), similar ones and a draw of the others. Unless noted, no stated cut-off is given here; in the data, active means inhibition above about 30%; inactive means the rest.

SMILES | CCHFV vOTU inh | RecA splice inh | GDH-TPI inh | DUSP3 inh | Mtb FBA inh | 3CLpro inhibitor
BrC(/C=N/Nc1nc(N2CCOCC2)nc(N2CCOCC2)n1)=C/c1ccccc1 | 16 | 0 | 41* | 1 | 2 | 4
CCC1(O)CC(c2ccccc2)=NN1C(=O)c1ccccc1F (stereo unspecified) | 10 | 1 | -4 | nt | -1 | nt
Cc1nnc(SCC(=O)N/N=C/c2cc(Cl)c(O)c(Cl)c2)s1 | 4 | 2 | 35* | -5 | -4 | 4
Cc1cc(OC(=O)N(C)C)nc2c1c(C)nn2C | -16 | 1 | 1 | 16 | 9 | 1
Cc1cccc(-n2c3nc(=O)[nH]c(=O)c-3cc3c(C)nn(-c4ccccc4)c32)c1C | -212 | -5 | 12 | 1 | + | 3
CCOC(=O)C1CCCN(C(=O)c2cn(CC)c3ccc(S(=O)(=O)N4CCCC4)cc3c2=O)C1 (stereo unspecified) | 6 | nt | 38* | 14 | -2 | 0
Clc1ccccc1C=NNc1ccccn1 | -8 | nt | 7 | nt | 0 | nt
Nc1c(C(=O)NCCN2CCOCC2)c2nc3ccccc3nc2n1CCc1ccccc1F | -98 | -76 | 27 | 14 | 124* | -2
Cc1[nH]c2ccccc2c1C(=O)C(=O)NC1CC(=O)N(c2ccc(F)cc2)C1 (stereo unspecified) | -1 | 1 | 7 | nt | -2 | nt
Cc1cc(C(=O)N2CCC2(C)C(=O)NS(=O)(=O)c2ccccc2Cl)nn1C (stereo unspecified) | 0 | nt | 5 | nt | -1 | nt
CCOC(=O)c1cc2c(=O)n3ccccc3nc2n(C(C)C)c1=NC(=O)c1c(-c2ccccc2Cl)noc1C | -11 | -9 | -1 | 8 | 18 | -1
CC(=O)c1cc(CCC(=O)NC2CCCCCC2)oc1C | 4 | -1 | 8 | 12 | 0 | -2
CCCNC(=O)N1CCN(c2nc(C(C)C)c3c(c2C#N)CC(C)(C)OC3)CC1 | -6 | 2 | -14 | 29 | 3 | 0
OC[C@@H]1CN(Cc2ccccc2)C[C@H](n2cnc3c(NC4CCCC4)ncnc32)O1 | -5 | nt | 4 | nt | 2 | nt
COc1ccccc1/C=C\C(=O)NCC(=O)N/N=C/c1ccc(O)cc1O | -11 | -1 | 36* | 56* | -2 | 0
CC(C)(C)NS(=O)(=O)c1ccc(CCC(=O)Nc2ccc3c(c2)OCO3)cc1 | 12 | 4 | 10 | 15 | -1 | 4
COc1ccccc1N1CCN(C(=O)CSc2nc(-c3ccco3)cc(C(F)(F)F)n2)CC1 | 17 | 10 | 32* | 22 | 0 | -1
O=C(CSc1nc2ccccc2o1)N/N=C/c1ccc(O)c(O)c1 | 21 | -7 | 54* | 11 | 3 | -1
Cc1noc(C)c1CSCC(=O)Oc1ccc(N(C)S(=O)(=O)c2ccc(Cl)cc2)cc1 | 21 | 40* | 3 | nt | -1 | nt
Cc1cc(OC(C)C(=O)NCCCN2CCOCC2)ccc1Cl (stereo unspecified) | 16 | 0 | 1 | 50* | 3 | 5
O=C(NCc1ccccc1)[C@H]1CCCN1C(=O)[C@H]1CCCN1C(=O)c1ccccc1C(F)(F)F | 2 | nt | nt | nt | nt | nt
CCc1nc2c(OCc3ccc(F)c(F)c3)cccn2c1N(C)C(=O)c1ccncc1 | 9 | nt | 2 | nt | -1 | nt
CCOC(CNC(=O)C(=O)Nc1cc2c3c(c1)CCC(=O)N3CCC2)OCC | -7 | -4 | 6 | -4 | 4 | -1
CCSCc1nnc(SCC(=O)Nc2ccc(OC)cc2)n1C | -2 | -2 | -2 | 57* | -1 | 0
Cc1cc(OCc2ccccc2)ccc1/C(O)=C1/C(=O)C(=O)N(Cc2cccnc2)C1c1ccncc1 (stereo unspecified) | -7 | 1 | 38* | 27 | 2 | 4
SMILES | CCHFV vOTU inh | RecA splice inh | GDH-TPI inh | DUSP3 inh | Mtb FBA inh | 3CLpro inhibitor
COc1ccc(Cl)cc1C=CC=NNS(=O)(=O)c1ccc(C)cc1 | 6 | nt | 37* | nt | 0 | nt
COCCCNC1=C(C#N)C(=O)NC2(CCCC2)S1 | -2 | nt | 11 | nt | 0 | nt
CNc1ccc2ncc(-c3cccc(C(=O)N(C)C)c3)n2n1 | -192 | nt | 17 | nt | 156* | nt
Cc1c(C(=O)N(CCO)Cc2ccccc2)oc2c(F)cccc12 | 7 | 0 | 3 | 56* | 2 | -3
CC(C)C1C(=O)N(Cc2cn(Cc3ccco3)nn2)CCS(=O)(=O)N1Cc1ccc(-c2ccc(F)cc2)cc1 (stereo unspecified) | 10 | nt | -11 | nt | -2 | nt
COc1cccc(/C=N/NC(=O)CC2C(=O)NN=C2C)c1OC (stereo unspecified) | 11 | 1 | 12 | 27 | 12 | 4
Cc1c(C(=O)Nc2ccc3c(c2)OCCO3)sc2ncnc(N3CCCCC3C)c12 (stereo unspecified) | -11 | 2 | 31* | 16 | 1 | -2
Cc1cccc(Sc2c(C=O)c3ccccc3n2C)c1 | -11 | 30* | 1 | 33 | -5 | 1
CNc1nc2sc3c(c2c(=O)n1C)CC(C)(C)SC3 | -174 | 5 | 8 | 4 | 185* | -2
CN1CCN(c2ncnc3c2ncn3[C@H]2CN(C)C[C@@H](CO)O2)CC1 | 6 | nt | 3 | nt | -4 | nt
